Screens (PubChem BioAssay)
A selection: hits, their analogues and other compounds. The true share with any hit is near 4.2%.
NLRP3 yeast inh – NALP3 inhibition in yeast; Yeast reconstituted NLRP3/ASC/caspase-1, beta-gal luminescence, 24 h; AID 2825; 330,000 compounds, 0.39% hits; inhibition, % at 10 µM;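 active = inhibition of 50% or more; inactive = inhibition below 50%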
PfHsp90 set2 – growth inhibition of yeast expressing Plasmodium Hsp90; AID 504621; S. cerevisiae expressing PfHsp90, BacTiter-Glo ATP, 48 h; yeast lacking PDR1 and PDR3 efflux regulators; 310,000 compounds, 0.32% hits; inhibition, % at 9.4 µM;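 active = every replicate shows inhibition above about 80%, whatever the replicate mean, limit read from the data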
tim23-1 inh – tim23-1 yeast growth inhibition | S. cerevisiae tim23-1 growth, BacTiter-Glo luminescence, 24 h | inhibition, % at 20 µM | 330,000 compounds, 1.3% hits;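 active = growth inhibition of the mutant yeast at or above 50%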;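 also: temperature-sensitive mutant grown at 25 °C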
TIM10 inh – TIM10 yeast growth inhibition; S. cerevisiae TIM10 strain growth, BacTiter-Glo luminescence, 24 h; inhibition, % at 10 µM; 330,000 compounds, 1.4% hits;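 active = inhibition of 40% or more at the single tested concentration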;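 also: wild-type TIM10 isogenic control strain grown at permissive 25 °C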
NALP1 yeast inh – NALP1 inhibition. S. cerevisiae NALP1/ASC/caspase-1 growth, X-gal OD620, 72 h. inhibition, % at 10 µM. 280,000 compounds, 0.61% hits. AID 2071; in the data active = inhibition mostly above about 24%, no sharp cut-off; inactive = mostly below about 32%
tim10-1 inh – tim10-1 yeast growth inhibition; S. cerevisiae tim10-1 ts strain growth, BacTiter-Glo, 24 h; inhibition, % at 20 µM; 330,000 compounds, 2.2% hits;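 active = inhibition of at least 40%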;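 also: mutant grown at 25 °C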
tim10-1 conf – confirmation of tim10-1 mutant yeast growth inhibitors; shares compounds with tim10-1 inh; S. cerevisiae tim10-1 ts strain growth, BacTiter-Glo, 24 h; inhibition, % at 20 µM; 7,400 compounds, 56% hits; AID 463213;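 active = inhibition of yeast growth at or above a set limit in either of two repeat tests at 20 µM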;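 also: tim10-1 mutant grown at permissive 25 °C to find synthetic lethal compounds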
tim10 confirm – TIM10 yeast growth inhibition, confirmed. shares compounds with TIM10 inh. AID 463215. 4,600 compounds, 63% hits. S. cerevisiae tim10 strain growth, BacTiter-Glo luminescence, 24 h. inhibition, % at 10 µM;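 active = inhibition of yeast growth at or above a set limit in either of two replicates at 10 µM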; also: this counterscreen used the strain with wild-type TIM10
Hits are given with their value; – = inactive; · = no result given.

SMILES	NLRP3 yeast inh	PfHsp90 set2	tim23-1 inh	TIM10 inh	NALP1 yeast inh	tim10-1 inh	tim10-1 conf	tim10 confirm
O=c1c2cc(F)ccc2sn1-c1ccccc1	–	–	–	47.3	·	45.5	55.7	76.8
COC(=O)N1C(=O)[C@](c2ccccc2)(C2CCCCC2)N1C(=O)OC	–	–	–	43	–	49	32	39
COc1cc(OC)cc(C(=O)NC2=NCCS2)c1	–	–	–	–	–	–	·	·
Cc1nc2scc(-c3ccccc3)c2c(=O)n1N=C1C=CC(=O)C=C1	–	·	–	–	–	–	·	·
COc1cc2c(c(OC)c1OC)C(c1ccc(C)cc1)CC(=O)O2 (centres undefined)	·	–	–	–	·	–	·	·
Cc1cc(C)c(S(=O)(=O)N(CC(=O)N2CCCC2)C2CCCCC2)c(C)c1	–	·	–	43	·	40	–	–
N/C(Cc1ccc(Cl)cc1Cl)=N\OC(=O)Cc1cccs1	–	–	–	49	–	48	38	–
COc1ccc(NC(=O)CN2C(=O)CSc3ncccc32)cc1	–	–	–	–	–	–	·	·
CC1CCc2c(C(=O)NCCN3CCOCC3)csc2C1 (centres undefined)	–	–	–	–	–	–	·	·
CC(=O)Nc1ccc(C(=O)OCc2ccc(Cl)cc2)cc1	–	–	–	50	–	49	48	35
CC[C@@]1(C(=O)OC)N[C@H](CN(C)C(=O)COc2ccccc2)[C@@H]2C(=O)N(Cc3ccccc3)C(=O)[C@@H]21	–	–	–	–	·	–	·	·
Nc1cc(OC(=O)c2cccs2)nn1S(=O)(=O)c1ccc(F)cc1	–	–	–	52.6	–	41.2	31.1	–
O=c1c2c(-c3ccc([N+](=O)[O-])cc3)ccnc2[nH]n1-c1ccccc1	–	–	–	–	–	–	·	·
C(=C\c1ccccn1)/c1ccccn1	–	–	–	–	–	–	·	·
C[C@@]12C(=O)N(c3ccc(C(F)(F)F)cc3)C(=O)N1[C@@H]1c3ccccc3OC[C@@H]1[C@H]2c1ccccc1	–	–	–	–	–	–	·	·
Cn1c2ccccc2c(=O)c2c(=O)n(-c3ccccc3)c(-c3ccc(C(C)(C)C)cc3)nc21	–	–	–	82	–	48	–	–
CCc1ccc(C(=O)NNC(=O)CCC2CCCCC2)cc1	–	–	–	–	–	–	·	·
C=CCSc1n[nH]c(-c2cccs2)n1	–	–	–	–	–	–	·	·
O=C(Cn1nc(-c2ccccc2)oc1=O)OCC(=O)c1ccccc1	–	–	–	–	·	–	·	·
CN(Cc1ccccc1)c1ncc(C=O)s1	–	–	–	–	–	–	·	·
N/C(=N\OC(=O)c1ccccc1Cl)c1ccncc1	–	·	–	–	–	–	·	·
CCSc1nnc(NC(=O)c2nc(-c3ccccc3)n(-c3ccccc3)n2)s1	–	–	–	51	–	55	52	–
Cc1ccc(NC(=S)NCc2ccco2)c(C)c1	–	–	–	–	·	–	·	·
Cc1nn(CCC(N)=S)c2nc(-c3cccs3)cc(C(F)(F)F)c12	–	–	–	54.5	–	44.0	40.8	41.2
CCN(CC)c1ncnc2c1ncn2Cc1c(Cl)cccc1Cl	–	–	–	42	–	50	37	–
SMILES	NLRP3 yeast inh	PfHsp90 set2	tim23-1 inh	TIM10 inh	NALP1 yeast inh	tim10-1 inh	tim10-1 conf	tim10 confirm
C=C(C)CNC(=S)NN=C1c2ccccc2-c2ccccc21	–	·	–	–	–	–	·	·
Cc1cccc(-n2nc3c(c2NC(=O)c2ccc4c(c2)OCO4)CS(=O)(=O)C3)c1C	–	–	–	–	–	–	·	·
COC(=O)CCCn1c(C)cc(C(=O)CCl)c1C	–	·	–	42	–	45	37	36
c1csc(-c2nc3c4ccccc4c4ccccc4c3[nH]2)c1	–	·	–	58	–	41	–	–
CC1CCCN(C(=O)c2ccc(Br)c(S(=O)(=O)N3CCOCC3)c2)C1 (centres undefined)	–	–	–	–	·	–	·	·
CC(OC(=O)c1cc(S(=O)(=O)N2CCOCC2)ccc1F)C(=O)NC1CCCCC1C (centres undefined)	–	–	–	–	–	–	·	·
Fc1ccccc1NC(=S)NCCc1ccccc1	–	–	–	–	–	–	·	·
Cc1nc2ccccc2n1/N=C/c1ccc([N+](=O)[O-])o1	–	–	–	78	·	74	72	88
CCS(=O)(=O)c1ccc2oc(Nc3cc(C)cc(C)c3)nc2c1	–	–	–	43	–	47	37	37
S=C(NNc1ccnc2cc(Cl)ccc12)Nc1ccc(Cl)cc1Cl	–	–	–	–	·	–	·	·
Cc1c(NC(=O)Nc2cc(Cl)ccc2Cl)c(=O)n(-c2ccccc2)n1C	–	–	–	–	–	–	·	·
COc1cc2c(cc1OC)C(c1cc(Br)ccc1F)N(C(=O)CCl)CC2 (centres undefined)	–	–	–	45	–	42	40	43
CC1CCCCN1S(=O)(=O)c1ccc2c(c1)CCN2C(=O)C1CCC1 (centres undefined)	–	–	–	44.1	–	41.8	40.2	–
NC(=O)c1ccc(NC(=O)COC(=O)CCN2C(=O)c3ccccc3C2=O)cc1	–	–	–	–	·	–	·	·
CN(CC(=O)Nc1ccc(F)c(F)c1F)C(=O)C1CCN(C(=O)Nc2ccccc2)CC1	–	–	–	–	·	–	·	·
CC(=O)Nc1ccc(NC(=O)CCCN2C(=O)c3ccccc3C2=O)cc1	–	–	–	–	–	–	·	·
CN(C)C(CNC(=O)c1cc(S(=O)(=O)N2CCOCC2)ccc1Cl)c1cccs1 (centres undefined)	·	–	·	·	·	·	·	·
C=CC[C@]12CC=CC(=O)[C@@]1(O)O[C@H](c1ccc(OC)c(OC)c1)[C@H]2C	–	·	–	41.8	·	50.2	37.9	42.7
CCOC(=O)COc1ccc(/C=C2\NC(=S)N(CC)C2=O)cc1	–	–	–	–	–	–	–	·
CC(=O)Nc1ccc(C(=O)OCc2ccc(Cl)c(Cl)c2)cc1	–	–	–	42	–	50	32	–
Cc1c(C(=O)O)cccc1-c1ccc(/C=N/Nc2ccc(Br)cc2)o1	–	–	–	–	–	–	·	·
c1ccc(CNc2nc(CN3CCOCC3)nc3scc(-c4ccccc4)c23)cc1	–	–	–	–	–	–	·	·
CCN(CC)S(=O)(=O)c1cccc(C(=O)Nc2cc(C)cc(C)c2)c1	–	–	–	–	–	–	·	·
O=C(Nc1ccccc1C(=O)NCc1ccccc1)c1ccccc1	–	–	–	45.6	–	47.3	42.0	–
CC(C)(C)c1cc(OC(=O)c2ccccc2F)ccc1O	–	–	–	48.4	–	45.4	–	42.7
O=C(Cc1cccs1)Nc1nc(-c2ccc(F)cc2F)cs1	–	–	–	52.4	–	41.0	34.5	41.3
Cc1cc(C)c2c(-n3cccc3)c(C(=O)NNS(=O)(=O)c3ccc(Br)cc3)sc2n1	–	·	–	40.8	–	40.7	43.6	–
CCN(CC)CCOc1c(Br)ccc2c1sc1nc3n(c(=O)c12)CCC3	–	–	–	–	–	–	·	·
